Measurements: PubChem BioAssay (NCI)
This is part of a sample that, as a whole, favours compounds with a hit. Of some 79,000 tested, about 15% had one in any assay. Values without a mark were called inactive. Activity calls are given as the source filed them. Cut-off read from the data, not from the text of the source: active = growth inhibition above about 70%; inactive = the rest.

experiment: NCI Yeast Anticancer Drug Screen. Data for the bub3 strain (AID 167); details: S. cerevisiae bub3 mutant strain, at 50.0 µM, stronger effect = higher value
Description: Growth inhibition of yeast strains with defined genetic alterations is measured as a screen for potential anti-cancer activity. Selected strains with alterations in DNA damage repair or cell cycle control were exposed to compounds and growth inhibition was measured relative to vehicle treated controls. The strain used in this assay is bub3

Row | Structure (SMILES) | growth inhibition
1 | CCC(CC)OCc1ccccc1 | 0.55%
2 | COc1ccc2c(c1)CCC1=C2CCC2=CC(=O)CC[C@@]21C | 38%
3 | Cc1nn(C)c(=O)c2nn(-c3ccccc3)c(C)c12 | 20.8%
4 | C#CCN(C(=O)C(F)(F)F)C(/C=C\C(=O)OC)(C(=O)OCC)C(=O)OCC | -17.2%
5 | O=S1(=O)CS/C(=N/C(=S)N(Cc2ccccc2)Cc2ccccc2)N1c1ccccc1 | -3.85%
6 | O=C(O)CS(=O)(=O)Cc1ccc(Cl)cc1Cl | 25.1%
7 | CCOC(=O)/C(Cc1ccccc1[N+](=O)[O-])=N/O | 12.3%
8 | CCCCCCCCOC(=O)Nc1cccc2ccccc12 | -4.35%
9 | O=S(=O)(c1ccccc1)c1ccccc1Br | -10.2%
10 | Cc1cc(O)c2c(c1)C[C@@H](O)C1=C2C(=O)c2c(O)ccc(OC3CC(O)C(OC4CC(OC5CCC(OC6CC(O)C(OC7CC(OC8CCC(O)C(C)O8)C(O)C(C)O7)C(C)O6)C(C)O5)C(O)C(C)O4)C(C)O3)c2C1=O (stereo not given in full) | 86.6% (active)
11 | N#CC(C#N)=NO (tested in a mixture with another compound) | 5.3%
12 | CC(=O)OC(C)C1(C)CCC2CCCC(C)(C)C2C1 (stereo not given) | 9.45%
13 | CC1CC[P+](C)(c2ccccc2)c2ccccc21 (stereo not given) | 2.75%
14 | Cn1c2ccccc2c2nn3cnnc3nc21 | 22.1%
15 | N#Cc1ccc(NC(=NCC(=O)O)Nc2ccc3ccccc3c2)cc1 | -26.3%
16 | C(=C\c1ccc2ccccc2c1)/c1ccc2ccccc2c1 | 6.85%
17 | CNC(=O)Nc1ccc(C(=O)O)cc1 | 9.8%
18 | C/C(O)=C(\C=N\C(=S)N=Nc1c(O)[nH]c2ccccc12)C(=O)Nc1ccccc1C | 62%
19 | CCOC(=O)C(=O)C1CC(c2ccccc2)=NNC1=O (stereo not given) | 31.1%
20 | COC(=O)/C=C/CCOS(C)(=O)=O | -3.25%

Row | Structure (SMILES) | growth inhibition
21 | COC1=C(NCCc2ccccc2)C(=O)C(OC)=C(NCCc2ccccc2)C1=O | 1.5%
22 | Nc1c([N+](=O)[O-])cc(F)cc1C(F)(F)F | 5.4%
23 | CCOC(=O)NC(=O)c1cn(CC(=O)NCC(=O)NCC(=O)N2CCN(CCn3c(C)nc(C(N)=O)c3N)CC2)c(=O)[nH]c1=O | 2.75%
24 | N#Cc1cc([N+](=O)[O-])ccc1NC(=O)C(=O)C(C(=O)c1ccc2ccccc2c1)C1OCc2ccccc21 (stereo not given) | -8.5%
25 | C=CC1CC1(Cl)Cl (stereo not given) | 0.5%
26 | c1ccc(N2N=NC3C4CC(C5COCC54)C32)cc1 (stereo not given) | 0.65%
27 | O=C(O)CCc1ccc2c(c1)OCO2 | -34.1%
28 | CCO[Si](C)(CCC#N)OCC | -31.6%
29 | CC1CCC(C(C)(C)c2ccccc2)C(=O)C1 (stereo not given) | -19%
30 | O=C(O)c1ccccc1-c1ccccc1C(=O)O | -1.8%
31 | O=c1cc(O)cc2n1CCC2 | -14.8%
32 | Cc1cc(C)c(/C(O)=C/C(=S)N2CCOCC2)c(C)c1 | -15.3%
33 | COc1cc(-c2c(C#N)c(OC)[nH]c(=O)c2C#N)cc(OC)c1OC | 1.85%
34 | CC(C)CCCC(C)CCCl (stereo not given) | 3.2%
35 | CCC(=O)NCCCCC1CCCC[N+]1(C)C (stereo not given) | -2%
36 | Cc1ccc(NC(=O)CSc2nnc(Cc3ccccc3)o2)c(C)c1 | -3.3%
37 | CCCC(=O)OCC(C)(C)COC(=O)CCC | 16%
38 | Nc1nc(-c2ccccc2)nc(N)c1C=O | -6.9%
39 | CC(C)(C#N)CCCCC(N)=O | -19.1%
40 | CC(NC(C)c1ccccc1)c1ccccc1 (stereo not given) | 3.3%
